Screens deposited in PubChem BioAssay by National Center for Advancing Translational Sciences (NCATS).
Lamin A splicing – changes lamin A minigene splicing in HeLa cells; HeLa LMNA splicing GFP/RFP minigene ratio, 48 h; Potency, µM (doses to about 46.1 µM), for inactives: at the highest dose ratio change, negative = inhibition, most hits filed as inhibitors; 200,000 tested, 0.01% active; AID 1487; active means well fitted inhibition curve with a large enough effect in the signal ratio, with a control signal flat, not every such curve was filed as active; inconclusive means small, poorly fitted or top-dose-only effect, or effect the other way, or a change in a side signal; the % refers to the signal ratio; further: on the % scale 0 is the no-effect control and ±100 the full control effect
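S3 HeLa stable clones carrying a lamin A-EGFP splicing minigene plus DsRed2 were seeded at 600 cells/well in Opti-MEM with 2% FBS, pin-dosed and incubated 48 h at 37°C. Acumen cytometry (488 nm) gave the GFP/RFP total-intensity ratio.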
HTT aggregate – mutant huntingtin aggregation inhibition; PC12 HttQ103-GFP aggregates, Acumen cytometry, 40 h; Potency, µM (highest dose often 46.1 µM), for inactives: at the top dose activity change, negative = inhibition, usual class: inhibitors; 220,000 tested, 1.1% active; AID 1688; further: on the % scale 0 is the no-effect control and ±100 the full control effect; nearly all actives have a fitted effect of over 60% in size
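Compounds (qHTS titration) were added to PC12 cells expressing an ecdysone-driven HTT exon 1 Q103–GFP fusion after induction with 100 nM tebufenozide. Aggregate formation was measured as GFP objects in cell lysates.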
HTT ATP protect – protects HTT-Q103 PC12 cells, measured by ATP; 230,000 tested, 0.14% active; PC12 HTT-Q103 induced, cytoprotection, ATP luminescence, 40 h; Potency, µM (highest dose often 56.4 µM), without a hit: cytoprotection (ATP increase), actives largely listed as activators; further: % of control where 0% means no effect; nearly all actives have a fitted effect of over 45% in size
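Stable PC12 Q103-GFP cells in serum-supplemented, phenol red-free DMEM; induction by tebufenozide at 100 nM final; compound dose series; cell viability quantified luminescently from ATP.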
HPGD block – inhibitors of human 15-hydroxyprostaglandin dehydrogenase (HPGD); P15428; purified HPGD, NADH fluorescence kinetic, PGE2 substrate; Potency, µM, for the others: at the top dose activity change, negative = inhibition, usual class: inhibitors; 150,000 tested, 4.3% active; AID 894; active means well fitted inhibition curve with a large enough effect, not every such curve was filed as active; inconclusive means small, poorly fitted or top-dose-only effect, or another doubt; inactive means no such curve, though single readings can be large or run the other way; further: on the % scale 0 is the no-effect control and ±100 the full control effect
Target sequence (P15428 whole entry, looked up): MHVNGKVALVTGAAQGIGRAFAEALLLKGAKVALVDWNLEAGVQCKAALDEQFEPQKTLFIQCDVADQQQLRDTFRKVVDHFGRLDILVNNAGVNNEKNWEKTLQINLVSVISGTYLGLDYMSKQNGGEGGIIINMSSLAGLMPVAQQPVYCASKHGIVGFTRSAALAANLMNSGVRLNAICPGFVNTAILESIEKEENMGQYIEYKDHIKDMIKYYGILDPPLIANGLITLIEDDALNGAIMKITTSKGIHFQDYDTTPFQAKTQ
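20 nM HPGD preincubated 15 min at room temperature with compound in 50 mM Tris-HCl pH 8, 0.01% Tween 20. Started with 1 mM NAD+ and 30 uM prostaglandin E2; NADH fluorescence (360/450 nm) read 5 times over 30-s intervals, last minus first.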
ALDH1A1 inh – inhibitors of human aldehyde dehydrogenase 1A1; P00352; Purified ALDH1A1, NADH fluorescence, propionaldehyde substrate; 220,000 tested, 7.3% active; Potency, µM (top dose mostly 75.3 µM), for the others: top-dose activity, negative = inhibition, most hits filed as inhibitors; active means well fitted inhibition curve with a large enough effect, not every such curve was filed as active; inconclusive means small, poorly fitted or top-dose-only effect, or another doubt; inactive means no such curve, though single readings can be large or run the other way;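 further: plate controls were no enzyme wells and a reference inhibitor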
Target sequence (P00352 whole entry, looked up): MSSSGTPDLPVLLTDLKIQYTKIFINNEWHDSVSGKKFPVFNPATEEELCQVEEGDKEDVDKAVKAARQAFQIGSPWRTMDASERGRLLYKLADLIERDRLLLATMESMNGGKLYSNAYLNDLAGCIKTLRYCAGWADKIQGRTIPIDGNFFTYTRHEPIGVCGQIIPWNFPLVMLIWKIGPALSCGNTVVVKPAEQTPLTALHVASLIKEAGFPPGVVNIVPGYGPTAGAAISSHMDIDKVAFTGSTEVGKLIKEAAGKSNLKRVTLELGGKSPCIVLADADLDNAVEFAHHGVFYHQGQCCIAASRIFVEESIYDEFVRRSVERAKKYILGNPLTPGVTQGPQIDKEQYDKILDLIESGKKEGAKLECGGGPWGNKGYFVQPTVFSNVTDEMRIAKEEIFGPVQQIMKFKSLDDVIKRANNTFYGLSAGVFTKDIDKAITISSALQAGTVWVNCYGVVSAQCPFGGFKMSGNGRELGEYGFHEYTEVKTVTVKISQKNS
Active calls of the source: *; u = inconclusive; x = not tested or not shown; [ ] = another dose, or the depositor's remark. In the library only some 8.8% were active in any assay of this set; here they are far more common. Unless noted, the call rests on the fitted dose curve; in most records, active means well fitted curve in the direction sought with a large enough effect; inconclusive means small, poorly fitted or top-dose-only effect, or another doubt; inactive means no such curve, though single readings can be large; an effect the other way counts as inactive or inconclusive. Potency means the concentration at half of the fitted maximal effect.

SMILES	Lamin A splicing	HTT aggregate	HTT ATP protect	HPGD block	ALDH1A1 inh
O=C(OCn1nnc2ccccc2c1=O)C1CCCCC1	8.4%	-8.4%	-15.8%[10 µM]	11.2µM*	15.8µM*
CC(=O)OC1CCC2(C)C(=CC=C3C2CCC2(C)C3CCC2C(C)/C=C/C(C)C(C)C)C1(C)C (stereo unspecified)	x	x	25.5%	-10.1%	7.4%
Cc1ccccc1CN1C(=O)c2ccccc2S(=O)c2ccc(C(=O)NCc3ccc(Cl)cc3)cc21 (stereo unspecified)	5.3%[46 µM]	x	x	x	x
CC(NC(=S)Nc1ccc(Cl)cc1)C(c1ccccc1)N1CCOCC1 (stereo unspecified)	-6.4%	-1.3%	0.0%[10 µM]	-1.2%	-2.3%
O=C1OC(c2ccccc2)=C/C1=C/N1CCCCC1	28.6%	u	-11.1%[10 µM]	u	10µM*
CCOC(=O)c1c(C)c(C(=O)N2CCCCCC2)c(C)n1C	-4.3%	-31.6%	-0.7%	15.8µM*	0.4%
COc1ccc(N2C(=O)CC(Sc3nnnn3-c3ccc(F)cc3)C2=O)cc1 (stereo unspecified)	u	-1.9%[9.22 µM]	-211.7%	x	2.51µM*
CN(C)S(=O)(=O)c1ccc(Cl)c(C(=O)NCc2ccco2)c1	-5.1%	21.0%	-6.4%[10 µM]	-4.3%	u
S=C(NCc1ccco1)Nc1cc(-c2ccccc2)[nH]n1	u	9.6%	4.7%[10 µM]	x	1.12µM*
C[C@H](O)CN(C)C	x	-5.5%	-11.7%	x	x
Cc1ccc(CNC(=O)COCc2cc(-c3cccs3)on2)cc1	3.9%[46 µM]	x	x	x	x
O=C(CN1CCCCCC1)Nc1cccc(Br)c1	0.8%	2.0%	-17.8%	-18.6%	-9.4%
Cc1c(C(=O)N(C)C)sc2c1c(=O)n(-c1ccc(Cl)c(Cl)c1)c(=O)n2CC(=O)N1CCCCC1C (stereo unspecified)	-19.1%[46 µM]	x	x	x	x
CC(C)Oc1ccc(CNC(=O)Cn2c(=O)oc3ccccc32)cc1	-2.7%	u	1.0%	20µM*	-9.8%
Cc1cc(C)n(-c2cc(N3CCN(C(=O)c4cccc(F)c4)CC3)ccc2[N+](=O)[O-])n1	u	-2.6%	x	-13.4%	4.47µM*
COC(=O)c1ccc(C(NC(=O)c2ccccc2)[C@]2(C)C[C@H]2C2CCCCC2)cc1 (stereo partly specified)	x	x	-13.0%	-7.8%	1.26µM*
O=C(NNC1=C(C(=O)C(F)(F)F)CCC1)c1ccccc1Cl	u	u	-79.4%	14.1µM*	5.3%
COc1ccc(-n2cc(C(=O)c3cc(Cl)ccc3O)cc(C#N)c2=O)cc1	-18.5%[46 µM]	16.6%	-13.2%	x	12.6%
CN(C)S(=O)(=O)c1cccc(-n2sc3ccccc3c2=O)c1	7.0%[46 µM]	31.5%	6.5%[10 µM]	x	0.224µM*
O=C1NC(c2ccccc2)=N/C1=C/c1ccco1	-3.1%	3.3%	-33.9%[10 µM]	u	17.8µM*
O=C1/C(=C\c2ccco2)SC(=S)N1C1CCS(=O)(=O)C1 (stereo unspecified)	x	6.3%[9.22 µM]	5.6%[10 µM]	x	22.4µM*
Cc1cc(C(=O)CN2C(=O)C3CC=CCC3C2=O)c(C)n1-c1ccccc1 (stereo unspecified)	u	-7.5%	-113.3%	-12.6%	22.4µM*
Cc1cc(C(=O)NC2CCCCC2)c(C)n1-c1ccc(F)cc1	-1.3%	3.1%	1.3%[1.9 µM]	4.47µM*	14.1µM*
Cc1cc2nc3c(=O)[nH]c(=O)nc-3n(CC(O)C(O)C(O)COP(=O)(O)O)c2cc1C (stereo unspecified)	u	u	10.5%	-28.5%	-1.3%
C/C(CCN1CCc2nc(-c3ccccc3)c(-c3ccccc3)cc2C1)=N\OC[C@@H](O)COCc1ccco1	x	x	-12.0%[10 µM]	x	2.8%[13.5 µM]
SMILES	Lamin A splicing	HTT aggregate	HTT ATP protect	HPGD block	ALDH1A1 inh
CNC(=O)CSCc1c(Cl)cccc1Cl	5.5%	-7.8%	-8.1%[0.074 µM]	-17.4%	9.1%
COc1cccc(-n2nnc3c(=O)n(CC(=O)NCC4CCCO4)cnc32)c1 (stereo unspecified)	-9.4%	-6.5%	4.5%[10 µM]	15.8µM*	-7.4%
CC(=O)c1cccc(NC(=O)C2CCCCC2)c1	7.1%	-3.5%	-13.5%	-11.9%	8.91µM*
Cc1ccc(S(=O)(=O)NCCCCCC(=O)Nc2ccccn2)cc1	-11.9%	-9.9%	6.0%	-3.5%	22.4µM*
CC(=O)N(Cc1cc(=O)[nH]c2ccccc12)c1cccc(C)c1	4.3%	18.4%	4.3%	u	20µM*
CN(C1CCCCC1)S(=O)(=O)Cc1ccccc1	7.0%	-12.3%	-9.8%	17.8µM*	-95.5%
O=C(O)[C@H]1CCc2ccc3ccccc3c2[C@H]1c1cccc2ccccc12	x	x	-4.1%[10 µM]	-1.8%	10.1%[13.5 µM]
CCOC(=O)c1ccc(N2C(=O)C3CC=CCC3C2=O)cc1 (stereo unspecified)	-8.0%	-14.3%	-2.7%	-7.9%	-3.5%
Cn1c(=O)oc2cc(S(=O)(=O)NCc3ccc(C(=O)O)cc3)ccc21	x	-7.2%[9.22 µM]	-5.7%[10 µM]	x	x
CCOC(=O)C1CCN(C(=O)CSCc2nc(-c3ccc(OCC)cc3)oc2C)CC1	-17.2%	-11.4%	-4.8%[10 µM]	-22.4%	u
O=C(O)C/C(=C\c1ccc(N2CCOCC2)c([N+](=O)[O-])c1)c1nc2ccccc2s1	x	15.4%[9.22 µM]	16.2%[10 µM]	x	x
COc1ccc2cc(CN(Cc3ccco3)C(c3nnnn3C3CCCCC3)C(C)C)c(=O)[nH]c2c1 (stereo unspecified)	10.9%	-3.6%	1.5%[10 µM]	-15.9%	15.8µM*
COCc1nnc(NC(=O)c2sc3ccccc3c2Cl)s1	-10.3%	21.5%	-69.2%	31.6µM*	u
CCN(CC)C(=O)CSc1nc2ccccc2c(=O)[nH]1	-16.7%	27.3%	-11.8%	8.91µM*	u
CC(=O)OC[C@@]12C(=O)[C@@H](O)[C@@H](C)[C@]3(C[C@@H](c4ccoc4)O[C@@H]3OC(C)=O)[C@H]1CCC[C@]21CO1	x	x	17.8%	-3.7%	12.7%
Cc1cc(C(=O)Nc2sc3c(c2C#N)CCC3)no1	-24.0%	-7.1%	-81.6%	-9.6%	u
CCCCCC[N+](C)(C)CCSSCC[N+](C)(C)CCCCCC	x	-7.8%[9.22 µM]	10.4%[10 µM]	x	x
CCOC(=O)N1CCC(NC(=O)c2cnn(-c3ccc(F)cc3F)c2C2CCN(C(=O)OC(C)(C)C)CC2)CC1	6.1%[46 µM]	x	x	x	x
Cc1ccc(COc2ccccc2C(=S)N2CCCC2)cc1	-21.3%[46 µM]	-16.8%	x	x	25.1µM*
CC1(C)Cc2c(c(-c3ccco3)nc3n[nH]c(N)c23)CO1	u	5.5%	-15.4%	u	25.1µM*
CCOC(=O)Cc1ccc(NC(=O)N2CCc3c(sc4c3CCCC4)C2c2ccc(F)cc2)cc1 (stereo unspecified)	-17.5%[46 µM]	x	x	x	x
CC(NC(=O)/C(=C\c1cccc([N+](=O)[O-])c1)NC(=O)c1ccco1)C(=O)O (stereo unspecified)	7.9%[0.0737 µM]	-1.0%	29.2%	28.2µM*	6.31µM*
CCOC(=O)c1c(-c2ccc(C)o2)csc1NC(=O)COC(=O)c1cccs1	-7.8%	2.3%	11.0%[10 µM]	22.4µM*	14.1µM*
Cc1ccc(SCCC(=O)N2CCC(C)CC2)cc1	u	-3.5%	4.1%[1.9 µM]	7.94µM*	u
COc1ccc(-c2cn3c(n2)sc2cc(C(=O)NCc4cccs4)ccc23)cc1	25.0%[46 µM]	x	x	x	x
Cc1ccc(CN2C(=O)N(c3ccc(C)c(Cl)c3)S(=O)(=O)c3ccccc32)cc1	15.4%[46 µM]	x	x	x	x
CSc1ccc(CN(C)C(C)C(=O)NCc2ccccc2)cc1 (stereo unspecified)	x	-10.2%	-60.8%	x	-7.1%
NC(=S)Cc1nc(-c2ccccc2)cs1	u	0.6%	21.4%[10 µM]	-17.1%	3.16µM*
CCCCC(=O)Nc1ccc2c(c1)nc1n2CCSC1	4.5%	-10.0%	-7.3%	31.6µM*	17.8µM*
